The supplement of paper PMC11732987, “Enantioselective OTUD7B fragment discovery through chemoproteomics screening and high-throughput optimisation” (Communications Chemistry, 2025)
A number with no mark means an inactive call.

Tests used:
Test in all cases: log2 ratio of Biotin-Ahx-Ub-VS probe labelling (fragment/DMSO); higher = less target engagement (more negative = stronger competition), active = hit call of the paper (q ≤ 0.05, log2 ratio ≤ -1)
Conditions in all cases: compound concentration: 200 uM; treatment time: 3 h
[1] = target: USP9X (UniProt Q93008)
Sequence of USP9X (Q93008 whole entry, the tested form may be a part): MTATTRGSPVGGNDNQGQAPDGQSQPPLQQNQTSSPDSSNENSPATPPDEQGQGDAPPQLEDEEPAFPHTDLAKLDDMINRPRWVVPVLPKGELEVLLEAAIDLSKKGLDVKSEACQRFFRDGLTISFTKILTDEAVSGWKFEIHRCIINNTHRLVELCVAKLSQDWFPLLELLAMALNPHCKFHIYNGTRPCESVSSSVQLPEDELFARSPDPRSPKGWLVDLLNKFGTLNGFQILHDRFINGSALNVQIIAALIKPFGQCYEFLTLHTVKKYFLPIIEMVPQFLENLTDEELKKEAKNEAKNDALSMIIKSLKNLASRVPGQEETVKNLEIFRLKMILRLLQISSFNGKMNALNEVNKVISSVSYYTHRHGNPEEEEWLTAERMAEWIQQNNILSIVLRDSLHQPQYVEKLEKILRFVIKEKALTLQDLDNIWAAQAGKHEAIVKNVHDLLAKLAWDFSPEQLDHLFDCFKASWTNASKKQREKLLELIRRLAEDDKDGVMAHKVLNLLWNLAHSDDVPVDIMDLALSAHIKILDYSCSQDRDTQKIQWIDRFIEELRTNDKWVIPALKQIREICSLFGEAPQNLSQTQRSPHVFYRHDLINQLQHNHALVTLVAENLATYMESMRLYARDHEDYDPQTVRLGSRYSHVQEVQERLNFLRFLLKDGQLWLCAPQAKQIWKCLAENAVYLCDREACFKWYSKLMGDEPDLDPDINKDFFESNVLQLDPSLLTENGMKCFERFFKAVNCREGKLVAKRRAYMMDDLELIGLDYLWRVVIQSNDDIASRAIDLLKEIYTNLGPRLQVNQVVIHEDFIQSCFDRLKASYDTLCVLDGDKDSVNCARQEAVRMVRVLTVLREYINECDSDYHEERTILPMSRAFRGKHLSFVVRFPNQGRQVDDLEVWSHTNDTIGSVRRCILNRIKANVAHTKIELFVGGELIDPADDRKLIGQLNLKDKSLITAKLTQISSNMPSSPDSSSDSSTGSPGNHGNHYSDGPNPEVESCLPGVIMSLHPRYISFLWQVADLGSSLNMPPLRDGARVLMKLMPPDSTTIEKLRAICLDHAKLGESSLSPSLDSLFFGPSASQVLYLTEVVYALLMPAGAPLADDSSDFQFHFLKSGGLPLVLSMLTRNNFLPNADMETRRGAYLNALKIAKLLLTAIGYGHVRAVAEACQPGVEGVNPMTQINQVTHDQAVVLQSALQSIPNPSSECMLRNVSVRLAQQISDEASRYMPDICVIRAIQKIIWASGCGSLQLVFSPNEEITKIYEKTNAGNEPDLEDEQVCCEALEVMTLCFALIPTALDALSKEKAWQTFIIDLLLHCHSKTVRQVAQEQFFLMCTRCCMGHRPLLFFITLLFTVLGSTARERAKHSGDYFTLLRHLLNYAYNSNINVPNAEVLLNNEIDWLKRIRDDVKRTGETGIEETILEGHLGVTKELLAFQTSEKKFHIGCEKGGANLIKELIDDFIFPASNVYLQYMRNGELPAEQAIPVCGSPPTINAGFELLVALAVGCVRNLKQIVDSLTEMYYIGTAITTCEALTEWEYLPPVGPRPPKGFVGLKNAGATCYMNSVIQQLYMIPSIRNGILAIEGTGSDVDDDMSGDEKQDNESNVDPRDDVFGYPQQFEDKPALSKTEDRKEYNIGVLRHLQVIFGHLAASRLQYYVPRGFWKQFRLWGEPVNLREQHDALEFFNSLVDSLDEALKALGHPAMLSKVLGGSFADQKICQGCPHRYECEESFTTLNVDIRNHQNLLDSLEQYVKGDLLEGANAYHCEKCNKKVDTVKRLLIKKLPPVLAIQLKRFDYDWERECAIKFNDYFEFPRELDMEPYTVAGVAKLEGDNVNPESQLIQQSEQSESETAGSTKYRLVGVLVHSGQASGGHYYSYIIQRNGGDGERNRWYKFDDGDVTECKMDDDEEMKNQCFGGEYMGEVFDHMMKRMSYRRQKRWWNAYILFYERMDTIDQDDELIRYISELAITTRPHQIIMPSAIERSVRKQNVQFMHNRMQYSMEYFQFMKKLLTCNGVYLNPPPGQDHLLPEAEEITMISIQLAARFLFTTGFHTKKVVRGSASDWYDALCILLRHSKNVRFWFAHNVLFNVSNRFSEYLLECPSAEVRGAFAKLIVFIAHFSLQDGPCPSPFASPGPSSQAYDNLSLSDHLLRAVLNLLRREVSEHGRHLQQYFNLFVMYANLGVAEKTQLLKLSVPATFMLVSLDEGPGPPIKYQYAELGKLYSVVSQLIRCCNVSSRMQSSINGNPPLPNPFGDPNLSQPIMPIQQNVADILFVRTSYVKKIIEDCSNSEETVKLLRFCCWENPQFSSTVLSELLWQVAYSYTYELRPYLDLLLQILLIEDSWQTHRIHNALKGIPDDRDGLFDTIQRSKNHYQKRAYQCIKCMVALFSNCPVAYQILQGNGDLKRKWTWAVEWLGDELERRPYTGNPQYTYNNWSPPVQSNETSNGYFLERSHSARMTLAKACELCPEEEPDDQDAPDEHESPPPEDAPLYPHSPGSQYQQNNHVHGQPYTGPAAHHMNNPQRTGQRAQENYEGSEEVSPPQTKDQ
Summary of the method: (§1)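 HEK293T lysate in Tris/CHAPS/IGEPAL buffer with protease inhibitors (495 µg per sample) was given fragment at 200 µM or vehicle for 3 h, in triplicate. It then received Biotin-Ahx-Ub-VS at 0.5 µM final for 1 h. Labelled DUBs were NeutrAvidin-enriched, digested with LysC and trypsin, and run by diaPASEF LC-MS/MS. Values are average log2 fragment/vehicle ratios by unpaired t-test on global-median-normalised Spectronaut quantities of proteins with ≥2 unique peptides.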

[2] = target: UniProt O00487
Sequence of UniProt O00487 (O00487 whole entry): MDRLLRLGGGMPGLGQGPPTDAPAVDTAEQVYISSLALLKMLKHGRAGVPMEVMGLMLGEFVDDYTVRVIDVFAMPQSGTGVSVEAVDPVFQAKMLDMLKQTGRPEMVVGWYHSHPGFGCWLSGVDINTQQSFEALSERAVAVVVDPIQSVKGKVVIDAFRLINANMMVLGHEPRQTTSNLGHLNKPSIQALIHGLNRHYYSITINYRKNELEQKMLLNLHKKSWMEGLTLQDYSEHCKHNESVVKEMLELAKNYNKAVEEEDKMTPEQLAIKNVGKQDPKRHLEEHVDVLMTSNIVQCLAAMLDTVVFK
Summary of the method: as §1

[3] = target: UniProt O00507
Summary of the method: as §1

[4] = target: UniProt P51784
Sequence of UniProt P51784 (P51784 whole entry): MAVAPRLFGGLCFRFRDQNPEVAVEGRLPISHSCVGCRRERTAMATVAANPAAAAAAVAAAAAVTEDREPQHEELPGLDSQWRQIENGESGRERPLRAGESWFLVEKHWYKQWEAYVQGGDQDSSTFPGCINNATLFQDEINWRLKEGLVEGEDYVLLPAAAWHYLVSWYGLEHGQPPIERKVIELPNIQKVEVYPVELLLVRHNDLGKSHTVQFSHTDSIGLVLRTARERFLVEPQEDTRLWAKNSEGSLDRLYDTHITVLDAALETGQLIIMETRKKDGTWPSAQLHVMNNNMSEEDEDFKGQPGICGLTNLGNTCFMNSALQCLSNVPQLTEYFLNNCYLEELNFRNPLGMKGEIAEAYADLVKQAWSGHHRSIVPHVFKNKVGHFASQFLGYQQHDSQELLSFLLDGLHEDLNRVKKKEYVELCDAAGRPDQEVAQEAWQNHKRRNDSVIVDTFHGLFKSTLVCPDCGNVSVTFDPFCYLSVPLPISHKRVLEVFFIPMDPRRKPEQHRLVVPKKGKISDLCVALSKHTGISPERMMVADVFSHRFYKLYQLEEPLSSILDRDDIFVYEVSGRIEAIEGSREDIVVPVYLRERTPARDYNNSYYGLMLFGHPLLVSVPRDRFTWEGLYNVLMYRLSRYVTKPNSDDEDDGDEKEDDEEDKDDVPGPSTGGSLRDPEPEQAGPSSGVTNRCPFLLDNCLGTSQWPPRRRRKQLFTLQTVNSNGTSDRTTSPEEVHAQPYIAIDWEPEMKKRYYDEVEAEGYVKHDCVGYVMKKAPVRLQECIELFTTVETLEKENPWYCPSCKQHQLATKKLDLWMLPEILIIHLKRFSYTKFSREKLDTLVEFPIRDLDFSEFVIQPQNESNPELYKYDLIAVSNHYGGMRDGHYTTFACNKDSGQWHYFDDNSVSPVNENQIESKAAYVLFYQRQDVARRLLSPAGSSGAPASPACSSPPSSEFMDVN
Summary of the method: as §1

[5] = target: T1, UniProt Q5T2D3
T1 sequence (whole entry): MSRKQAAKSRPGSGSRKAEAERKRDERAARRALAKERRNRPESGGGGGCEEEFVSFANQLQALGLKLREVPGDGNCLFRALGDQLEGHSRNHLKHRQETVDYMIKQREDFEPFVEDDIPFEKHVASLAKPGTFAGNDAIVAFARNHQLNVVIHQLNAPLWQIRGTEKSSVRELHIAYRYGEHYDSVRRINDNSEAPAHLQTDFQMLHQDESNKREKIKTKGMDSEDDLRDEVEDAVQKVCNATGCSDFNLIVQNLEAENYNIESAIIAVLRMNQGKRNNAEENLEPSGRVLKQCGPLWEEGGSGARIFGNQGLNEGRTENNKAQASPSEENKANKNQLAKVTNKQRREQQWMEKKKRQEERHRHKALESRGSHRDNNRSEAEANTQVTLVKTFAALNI
Summary of the method: as §1

[6] = target: T2, UniProt Q8TE49
T2 sequence (whole entry): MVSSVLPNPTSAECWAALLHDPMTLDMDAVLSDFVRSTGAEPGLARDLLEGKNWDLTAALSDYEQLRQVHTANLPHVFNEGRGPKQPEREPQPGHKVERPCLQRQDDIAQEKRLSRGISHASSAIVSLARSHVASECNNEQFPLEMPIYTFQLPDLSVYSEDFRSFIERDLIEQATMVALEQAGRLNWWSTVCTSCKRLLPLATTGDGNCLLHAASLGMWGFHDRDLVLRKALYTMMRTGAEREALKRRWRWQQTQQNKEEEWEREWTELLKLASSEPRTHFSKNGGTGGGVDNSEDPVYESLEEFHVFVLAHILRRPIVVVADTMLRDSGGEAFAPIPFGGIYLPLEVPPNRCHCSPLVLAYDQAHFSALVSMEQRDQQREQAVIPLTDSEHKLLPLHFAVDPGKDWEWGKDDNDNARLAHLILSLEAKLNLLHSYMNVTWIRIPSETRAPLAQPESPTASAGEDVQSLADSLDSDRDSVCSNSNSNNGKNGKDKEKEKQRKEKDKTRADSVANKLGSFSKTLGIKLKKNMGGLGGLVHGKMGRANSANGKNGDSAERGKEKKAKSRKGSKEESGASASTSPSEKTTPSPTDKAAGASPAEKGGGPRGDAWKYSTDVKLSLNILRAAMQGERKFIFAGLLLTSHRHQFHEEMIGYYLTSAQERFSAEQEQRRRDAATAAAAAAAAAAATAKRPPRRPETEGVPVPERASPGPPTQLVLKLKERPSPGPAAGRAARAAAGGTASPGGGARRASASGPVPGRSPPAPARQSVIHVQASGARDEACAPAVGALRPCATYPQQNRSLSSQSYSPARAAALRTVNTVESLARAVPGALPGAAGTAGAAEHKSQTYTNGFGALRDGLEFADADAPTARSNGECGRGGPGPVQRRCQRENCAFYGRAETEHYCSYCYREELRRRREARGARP
Summary of the method: as §1

[7] = target: T3, UniProt Q9P2H5
T3 sequence (whole entry): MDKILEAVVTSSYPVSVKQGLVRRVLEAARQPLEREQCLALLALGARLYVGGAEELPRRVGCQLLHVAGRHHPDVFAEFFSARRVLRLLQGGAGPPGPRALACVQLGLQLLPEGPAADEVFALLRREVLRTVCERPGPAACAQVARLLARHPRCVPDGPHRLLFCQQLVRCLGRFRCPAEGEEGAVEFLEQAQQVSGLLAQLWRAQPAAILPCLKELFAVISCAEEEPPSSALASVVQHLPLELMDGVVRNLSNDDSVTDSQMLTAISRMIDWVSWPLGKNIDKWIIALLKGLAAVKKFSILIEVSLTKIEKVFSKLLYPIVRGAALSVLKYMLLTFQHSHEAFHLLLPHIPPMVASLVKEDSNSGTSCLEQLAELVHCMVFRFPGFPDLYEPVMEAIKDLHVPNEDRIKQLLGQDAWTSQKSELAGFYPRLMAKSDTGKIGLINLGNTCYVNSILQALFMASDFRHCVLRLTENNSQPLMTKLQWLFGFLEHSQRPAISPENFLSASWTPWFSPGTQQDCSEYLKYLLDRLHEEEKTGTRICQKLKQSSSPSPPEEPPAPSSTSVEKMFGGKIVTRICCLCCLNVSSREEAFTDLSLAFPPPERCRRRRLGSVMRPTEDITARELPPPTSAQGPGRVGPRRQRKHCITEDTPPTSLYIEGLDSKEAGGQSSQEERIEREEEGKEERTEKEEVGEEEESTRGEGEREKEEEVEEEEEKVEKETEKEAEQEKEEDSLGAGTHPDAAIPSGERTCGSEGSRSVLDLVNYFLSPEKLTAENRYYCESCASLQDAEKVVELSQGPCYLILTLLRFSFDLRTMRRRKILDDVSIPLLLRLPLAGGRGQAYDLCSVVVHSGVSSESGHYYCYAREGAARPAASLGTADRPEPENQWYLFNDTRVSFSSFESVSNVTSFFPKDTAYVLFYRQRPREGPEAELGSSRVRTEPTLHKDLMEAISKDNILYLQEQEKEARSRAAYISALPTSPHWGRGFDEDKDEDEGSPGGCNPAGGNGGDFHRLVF
Summary of the method: as §1

[8] = target: T4, UniProt Q9UGI0
T4 sequence (whole entry): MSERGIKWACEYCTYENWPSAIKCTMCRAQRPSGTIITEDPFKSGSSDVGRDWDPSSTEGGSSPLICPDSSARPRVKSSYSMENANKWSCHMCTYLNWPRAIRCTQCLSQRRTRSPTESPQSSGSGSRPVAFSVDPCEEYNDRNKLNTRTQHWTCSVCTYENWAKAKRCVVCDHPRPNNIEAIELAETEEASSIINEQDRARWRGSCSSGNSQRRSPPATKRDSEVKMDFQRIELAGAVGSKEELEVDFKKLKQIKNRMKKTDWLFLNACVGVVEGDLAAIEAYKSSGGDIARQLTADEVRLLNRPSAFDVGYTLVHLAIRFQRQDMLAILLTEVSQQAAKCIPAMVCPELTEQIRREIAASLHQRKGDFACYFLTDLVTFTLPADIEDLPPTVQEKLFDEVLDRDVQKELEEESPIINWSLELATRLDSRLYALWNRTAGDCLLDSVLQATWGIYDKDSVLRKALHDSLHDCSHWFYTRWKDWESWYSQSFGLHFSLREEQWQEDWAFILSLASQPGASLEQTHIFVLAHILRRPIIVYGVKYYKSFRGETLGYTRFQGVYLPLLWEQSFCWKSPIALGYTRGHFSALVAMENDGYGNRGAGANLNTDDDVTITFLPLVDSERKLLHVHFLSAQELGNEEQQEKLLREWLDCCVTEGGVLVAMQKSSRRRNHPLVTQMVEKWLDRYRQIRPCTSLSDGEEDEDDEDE
Summary of the method: as §1

[9] = target: T5, YOD1 (UniProt Q5VVQ6)
T5 sequence (whole entry): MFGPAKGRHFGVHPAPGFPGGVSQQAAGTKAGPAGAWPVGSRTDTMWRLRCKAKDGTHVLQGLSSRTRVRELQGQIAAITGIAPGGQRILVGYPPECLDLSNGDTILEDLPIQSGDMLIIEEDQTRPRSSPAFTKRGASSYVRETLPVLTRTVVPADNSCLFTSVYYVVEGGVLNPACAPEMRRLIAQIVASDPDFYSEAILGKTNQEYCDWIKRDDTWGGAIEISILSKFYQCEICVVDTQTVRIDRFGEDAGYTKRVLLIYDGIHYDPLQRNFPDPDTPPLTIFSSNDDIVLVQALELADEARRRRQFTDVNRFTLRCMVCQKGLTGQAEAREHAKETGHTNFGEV
Summary of the method: as §1

O=C(CCl)NC1CCS(=O)(=O)c2ccccc21 (centres undefined)
log2 ratio of Biotin-Ahx-Ub-VS probe labelling [1]: -0.445 | log2 ratio of Biotin-Ahx-Ub-VS probe labelling [2]: -0.242 | log2 ratio of Biotin-Ahx-Ub-VS probe labelling [3]: -0.00358 | log2 ratio of Biotin-Ahx-Ub-VS probe labelling [4]: -0.174 | log2 ratio of Biotin-Ahx-Ub-VS probe labelling [5]: -0.342 | log2 ratio of Biotin-Ahx-Ub-VS probe labelling [6]: -1.2 (active) | log2 ratio of Biotin-Ahx-Ub-VS probe labelling [7]: -0.644 | log2 ratio of Biotin-Ahx-Ub-VS probe labelling [8]: -0.564 | log2 ratio of Biotin-Ahx-Ub-VS probe labelling [9]: 0.0479
